Assays:
Conditions in all cases: Compound Concentration (nM):1000
SIK = test system: T1, SIK
T1 construct: gene SIK1

SLK = test system: SLK
SNARK = test system: T2, SNARK
T2 construct: gene NUAK2

SNRK = test system: SNRK
SRC = test system: SRC
SRMS = test system: SRMS
SRPK1 = test system: SRPK1
SRPK2 = test system: SRPK2
SRPK3 = test system: SRPK3
STK16 = test system: STK16
STK33 = test system: STK33
STK35 = test system: STK35
STK36 = test system: STK36
STK39 = test system: STK39
SYK = test system: SYK
SgK110 = test system: SgK110
TAK1 = test system: T3, TAK1
T3 construct: gene MAP3K7

TAOK1 = test system: TAOK1
TAOK2 = test system: TAOK2
TAOK3 = test system: TAOK3
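Further: KINOMEscan scanMAX binding as percent activity remaining versus control; lower means stronger binding.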

SMILES	Percent Control (SIK)	Percent Control (SLK)	Percent Control (SNARK)	Percent Control (SNRK)	Percent Control (SRC)	Percent Control (SRMS)	Percent Control (SRPK1)	Percent Control (SRPK2)	Percent Control (SRPK3)	Percent Control (STK16)	Percent Control (STK33)	Percent Control (STK35)	Percent Control (STK36)	Percent Control (STK39)	Percent Control (SYK)	Percent Control (SgK110)	Percent Control (TAK1)	Percent Control (TAOK1)	Percent Control (TAOK2)	Percent Control (TAOK3)
Cl.O=C(Nc1ccc(Oc2ccc3[nH]c(NC(=O)c4ccccc4)nc3c2)cc1)Nc1cc(C(F)(F)F)ccc1F [GW709042A]	100%	70%	92%	89%	98%	91%	89%	93%	70%	88%	29%	95%	100%	100%	99%	100%	58%	90%	91%	98%
NS(=O)(=O)c1ccc(N/N=C2\C(=O)Nc3ccc(-c4cnco4)cc32)cc1 [GW276655]	77%	86%	49%	55%	83%	73%	100%	100%	76%	46%	100%	99%	100%	88%	100%	73%	32%	86%	95%	98%
COc1ccc(COc2ccc(Cc3cnc(N)nc3N)cc2OC)cc1 [GW632580X]	96%	93%	88%	87%	88%	100%	100%	95%	100%	93%	100%	100%	74%	91%	100%	100%	97%	100%	100%	100%
NS(=O)(=O)c1ccc(N/N=C2\C(=O)Nc3ccc(C(=O)NCCc4c[nH]cn4)cc32)cc1 [GW300660X]	100%	100%	6.9%	100%	100%	90%	86%	100%	76%	34%	67%	100%	100%	100%	100%	100%	18%	75%	93%	86%
CN(C)CCNC(=O)Nc1ccc(N(C)c2ccnc(Nc3ccc(CS(C)(=O)=O)cc3)n2)cc1.Cl [GW830900A]	74%	42%	43%	77%	100%	95%	17%	100%	7.7%	30%	85%	14%	70%	78%	97%	47%	48%	80%	86%	89%
COc1cc(C)c(N(C)C(=O)CN(C)C)cc1Nc1nc(Nc2cccc(F)c2C(N)=O)c2cc[nH]c2n1 [GSK2219385]	100%	100%	100%	76%	100%	100%	90%	100%	100%	83%	91%	98%	100%	81%	100%	100%	93%	100%	100%	100%
COc1cc(C=NNc2ncnc3c2cnn3-c2ccccc2)ccc1O [GW513184X]	79%	79%	87%	100%	59%	100%	33%	100%	100%	100%	100%	80%	82%	100%	38%	100%	59%	100%	100%	95%
CN1CCN(C(=O)c2ccc(NC(=O)Nc3ccc(N(C)c4ccnc(Nc5ccc(CS(C)(=O)=O)cc5)n4)cc3)cc2)CC1.Cl [GW830263A]	92%	8.9%	39%	78%	100%	77%	2.3%	80%	7.7%	15%	92%	71%	37%	79%	34%	89%	25%	71%	76%	83%
Cl.O=C(Nc1ccc(Oc2ccc3[nH]c(NC(=O)c4ccco4)nc3c2)cc1)Nc1cc(C(F)(F)F)ccc1F [GW683134A]	100%	40%	100%	95%	96%	100%	100%	100%	84%	92%	9.8%	81%	100%	100%	100%	100%	9.1%	100%	97%	100%
COc1ccc2cc(-c3c(-c4ccncc4)nc(-c4ccc(S(C)(=O)=O)cc4C)n3C)ccc2c1 [SB-633825]	96%	1.7%	82%	91%	82%	85%	90%	76%	83%	93%	89%	57%	82%	66%	78%	85%	80%	84%	77%	74%
Cl.O=S1CCN(Cc2ccc(-c3ccc4ncnc(Nc5ccc(OCc6ccccc6)c(F)c5)c4c3)o2)CC1 [GW576924A]	100%	100%	96%	100%	100%	100%	100%	100%	78%	100%	84%	100%	100%	100%	100%	100%	100%	100%	100%	100%
NS(=O)(=O)c1ccc(N/N=C2\C(=O)Nc3ccc(Cl)cc32)cc1 [GW280670X]	100%	100%	91%	100%	100%	100%	97%	100%	88%	84%	95%	100%	100%	100%	98%	100%	81%	95%	100%	100%
CCS(=O)(=O)c1ccc(OC)c(Nc2ncc(-c3cccc(F)c3)o2)c1 [GW621970X]	100%	100%	100%	100%	19%	67%	92%	97%	100%	38%	95%	100%	100%	100%	81%	100%	100%	87%	100%	100%
C[C@@H](Oc1cc(-n2cnc3ccc(OC4CCN(C)CC4)cc32)sc1C(N)=O)c1ccccc1Cl [GSK579289A]	100%	7.9%	1%	59%	100%	94%	92%	86%	100%	69%	100%	82%	76%	83%	100%	100%	38%	75%	96%	79%
COc1cccc(-c2c[nH]c3c(N/N=C/c4ccncc4)ncnc23)c1 [GW814408X]	92%	76%	56%	100%	27%	100%	38%	100%	60%	65%	84%	100%	11%	100%	72%	87%	100%	11%	51%	32%
COc1cc2ncnc(Nc3ccc4c(cnn4Cc4ccccc4)c3)c2cc1OC.Cl [GW282449A]	100%	77%	100%	100%	100%	50%	92%	100%	97%	100%	98%	100%	100%	100%	77%	100%	100%	100%	100%	100%
CC(C)COC(=O)c1ccc2c(c1)/C(=C/Nc1ccc(S(N)(=O)=O)cc1)C(=O)N2 [GW416981X]	100%	100%	13%	100%	100%	100%	100%	100%	100%	6.8%	24%	100%	100%	100%	100%	100%	21%	85%	100%	99%
Cl.O=C(O[C@H]1CN[C@H](C#Cc2cc3ncnc(Nc4ccc5c(cnn5Cc5ccccc5)c4)c3s2)C1)N1CCOCC1 [GSK200398A]	100%	98%	100%	100%	100%	92%	84%	85%	100%	100%	90%	99%	100%	83%	91%	100%	100%	91%	97%	100%
COc1ccc2[nH]c3c4[nH]c5ccc(OC)cc5c4c4c(c3c2c1)C(=O)NC4=O [GW296115X]	67%	96%	59%	56%	87%	100%	86%	94%	100%	74%	33%	80%	70%	100%	73%	100%	20%	100%	96%	96%
CC1=C(C(=O)Nc2ccc3[nH]ncc3c2)C(c2ccc(Cl)c(Cl)c2)CC(=O)N1 (stereo not shown) [GSK299115A]	97%	98%	25%	100%	80%	88%	99%	100%	90%	85%	82%	84%	100%	81%	99%	100%	82%	68%	77%	81%
